Measurements: the supplement of paper PMC6555819

Tested on: RARb homodimer (NR concentration 270 nM)
Assay: PBM binding z-score (relative to random genomic background probes); higher = stronger binding; sequences stand for … in GC…GCGATTGACAGCGTAGAATGAAGG
Method in brief: (§1)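 For binding z-scores, the reference was random background probes on custom Agilent 4×180K protein-binding microarrays. These arrays were incubated 1 h with ligand-free nuclear receptor dimers in PBS pH 7.4, 2% milk, 0.02% Triton X-100, 1 mM DTT, 0.2 mg/mL BSA and 0.4 mg/ml salmon testes DNA. Fluorescence was scanned after antibody detection of each partner (one per run) and regression-normalized.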

In order of falling PBM binding z-score:
1. ACTAGTTGGTCAGCTGAGGTCACCCACAATTCGG  4.38
2. CGTCCAAGGTCAGCAGGGCAGTGAAAGCGACGTG  4.12
3. AGTCAAAGTTCATCTAGGTAACGTAAGATATGCT  4.07
4. TATACAGGGTCAAAGGCCAGGGTACGAATGTCGA  3.71
5. CGTACTAGGTCAAGGACAGTGAATCTCCGCACGC  3.14
6. CCTAGCAGGGCAGGGTCACTCAAGCATTTCGCTT  3.05
7. TCTAGGAGGCCAGAGGGTCACTCAAGAGGTACGG  3.01
8. ACCGAAAGGTCGTGAGGTGAGTATACAGAAAGGC  2.84
9. CCTAGCAGGCCAGGGTCACTCATGCATTTCGCTT  2.68
10. CCTTACGGGTCACTCCAGCTTATAGCATCGGAGT  2.64
11. ATCTCTTGGTAAAGTTCAGTGAAAGATCGATAGA  2.41
12. CCTGCTAGGTCAATGGGCAGCTAAAGCAGCTCGC  2.4
13. CCTATTAGTTGACCATAAGGGCAACCGAAGCTCG  2.05
14. GCTAGCAGGCCAATTGGGTCACTCAATGACGGGC  1.94
15. TAATATAGGTAAAGGTGAAAGTCGAACGATATGA  1.71
16. GCTATTAGTTGAAAGGGCAGCCGAATGATTCTCG  1.51
17. AGAGTGAGGTTATTAAGATCAGGGAATTGCGGTC  1.42
18. ACTAGCTGGCCAAGTTTGGGTCACTCAAACAAAG  1.35
19. TTACCTAGGTGAGCTGAGGTCGTTGATCCAACTC  1.32
20. TCAGACAGGTGAAGGTAACTCAAGTACGCAGTCG  0.996
21. GGTTGTAGATCAAGGTTAAGAAAGACTAAGCTAA  0.97
22. ATCTCTAGGTAACCAGGTTCAGTGAATGCCGAAC  0.891
23. ACTCGGAGGACAAAGGCCAGAGCTACGCCAGTGA  0.873
24. TCATATAGGTATACAGGTGAAAGTCCGTAAGTTA  0.863
25. AGAACGAGGGCAATGAGTTGATAGAACGGGTGGC  0.861
26. CCTGCTAGGTTATGGTCAGCTAATCTACAGTATG  0.748
27. GTACCAAGGGGAATAGGTCGTTGATGAGTAGGCG  0.74
28. TCGAGTAGGTTAGTCGGGGCAGTCAGCCAACATA  0.699
29. TTACCAAGGTGAAAGGTAGTTGATGCACGCCTTG  0.674
30. ATCGAAAGGCCGAGGTGAGTATAGAGAAAGGGAA  0.669
31. TCATATAGGAAAACAGGTGAAAGTCCGTAAGTTA  0.455
32. TCATATAGGTAAACAGGTGAAAGACCGTAAGTTA  0.437
33. TGAACGAGGTTATAAGATCAGGGAACGTTGCAAA  0.253
34. CGAACGAGGGCATGAATTGATAGCAAATGCCGAT  0.244
35. CAGCCTATGTCAGGGCCAGTATAGGAGGAACGTT  0.243
36. ACAGACAGGTGGTGAAGGTAACTCAGGCTATCAT  0.218
37. ACTAGCAGGCCAAGTTTGAGTCACTCAAACAAAG  -0.195
38. ACTATTAGTTGAGACGAGGGGAACCGATAGGTTG  -0.242
39. TGAATGAGGATATAAGATCAGGGAACGTTGCAAA  -0.689

Tested on: RARg:RXRa (NR concentration 270 nM, RXRa partner concentration 90 nM)
Assay: as above
Method in brief: as §1

In order of rising PBM binding z-score:
1. TCGAGTAGGTTAGTCGGGGCAGTCAGCCAACATA  -0.199
2. ACAGACAGGTGGTGAAGGTAACTCAGGCTATCAT  0.00728
3. ACTAGCAGGCCAAGTTTGAGTCACTCAAACAAAG  0.0466
4. CAGCCTATGTCAGGGCCAGTATAGGAGGAACGTT  0.116
5. TGAATGAGGATATAAGATCAGGGAACGTTGCAAA  0.125
6. ACTATTAGTTGAGACGAGGGGAACCGATAGGTTG  0.21
7. TCATATAGGAAAACAGGTGAAAGTCCGTAAGTTA  0.219
8. CCTGCTAGGTTATGGTCAGCTAATCTACAGTATG  0.34
9. ATCTCTAGGTAACCAGGTTCAGTGAATGCCGAAC  0.484
10. TCATATAGGTATACAGGTGAAAGTCCGTAAGTTA  0.487
11. GTACCAAGGGGAATAGGTCGTTGATGAGTAGGCG  0.528
12. GCTATTAGTTGAAAGGGCAGCCGAATGATTCTCG  0.552
13. TCAGACAGGTGAAGGTAACTCAAGTACGCAGTCG  0.573
14. GGTTGTAGATCAAGGTTAAGAAAGACTAAGCTAA  0.695
15. TCATATAGGTAAACAGGTGAAAGACCGTAAGTTA  0.712
16. TTACCTAGGTGAGCTGAGGTCGTTGATCCAACTC  0.757
17. ACTAGCTGGCCAAGTTTGGGTCACTCAAACAAAG  0.786
18. ATCGAAAGGCCGAGGTGAGTATAGAGAAAGGGAA  0.835
19. CGAACGAGGGCATGAATTGATAGCAAATGCCGAT  0.899
20. ACTCGGAGGACAAAGGCCAGAGCTACGCCAGTGA  0.907
21. GCTAGCAGGCCAATTGGGTCACTCAATGACGGGC  1.01
22. TTACCAAGGTGAAAGGTAGTTGATGCACGCCTTG  1.1
23. AGAGTGAGGTTATTAAGATCAGGGAATTGCGGTC  1.12
24. AGAACGAGGGCAATGAGTTGATAGAACGGGTGGC  1.14
25. CCTATTAGTTGACCATAAGGGCAACCGAAGCTCG  1.31
26. TGAACGAGGTTATAAGATCAGGGAACGTTGCAAA  1.53
27. TAATATAGGTAAAGGTGAAAGTCGAACGATATGA  1.62
28. ATCTCTTGGTAAAGTTCAGTGAAAGATCGATAGA  2.08
29. CCTAGCAGGCCAGGGTCACTCATGCATTTCGCTT  2.82
30. TCTAGGAGGCCAGAGGGTCACTCAAGAGGTACGG  3.09
31. CCTGCTAGGTCAATGGGCAGCTAAAGCAGCTCGC  3.12
32. CCTAGCAGGGCAGGGTCACTCAAGCATTTCGCTT  3.61
33. CGTACTAGGTCAAGGACAGTGAATCTCCGCACGC  3.81
34. CCTTACGGGTCACTCCAGCTTATAGCATCGGAGT  4.1
35. ACTAGTTGGTCAGCTGAGGTCACCCACAATTCGG  4.14
36. ACCGAAAGGTCGTGAGGTGAGTATACAGAAAGGC  4.64
37. CGTCCAAGGTCAGCAGGGCAGTGAAAGCGACGTG  5.28
38. AGTCAAAGTTCATCTAGGTAACGTAAGATATGCT  5.59
39. TATACAGGGTCAAAGGCCAGGGTACGAATGTCGA  5.77
